Screens from PubChem.
This is a sample that favours compounds with a hit; in the whole collection about 2.3% have one here.
ELG1 repair inh: ELG1-dependent DNA repair inhibition; HEK293T ELG1-luciferase reporter, luminescence, 16 h; DNA damage induced by 5-fluorouridine; Potency, µM (series often up to 46.1 µM), for the others: top-dose activity change, negative = inhibition, most hits filed as inhibitors; 330,000 compounds, 2.3% hits; AID 504467; also: potency is read from the fitted curve at half-maximal effect; % is scaled to controls: 0 for no effect and ±100 for the full control effect; nearly all actives have a fitted effect of over 55% in size
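Luminescence from the luciferase reporter, measured 30 min after ONE-Glo reagent at room temperature, was the read-out. Beforehand, 2,000 cells per well were exposed for 16 hr at 37 °C to 5-fluorouridine together with compound or vehicle.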
FUS yeast rescue: rescues growth of FUS-expressing yeast | AID 1347120 | Potency, µM (doses to about 76.6 µM), hits mostly activators | S. cerevisiae FUS-expressing, growth rescue, OD600, 24 h | 390,000 compounds, 0.24% hits;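 also: potency is read from the fitted curve at half-maximal effect; plate controls were DMSO vehicle for no effect and reference control for full effect; nearly all actives have a fitted effect of over 55% in size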
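Quantitative HTS measuring growth restoration of FUS-toxic yeast. Galactose-induced cells (OD 0.005) were exposed 24hr at 30C to compounds at several concentrations, then absorbance at 600 nm was recorded.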
Giardia kill: kills Giardia lamblia; Giardia lamblia trophozoite viability; activity change, % at 7.66 µM, hits read low; 340,000 compounds, 0.15% hits; in the data active = activity change below about -80%; inconclusive = between about -30% and that limit;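 also: parasites exposed to compound for two days anaerobically before the ATP read; % is scaled to controls: 0 for no effect and ±100 for the full control effect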
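Luminescent ATP signal served as the viability read-out, measured 15-30 min after adding ATP detection reagent to trophozoites that had been incubated with compounds for 48 hrs at 37 deg C anaerobically at 100 cells/well.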
TRPV1 potentiator: human TRPV1 potentiation | potentiation, % at 8.33 µM | TRPV1-expressing cells, Fluo-8 calcium influx, capsaicin EC20 potentiation | 320,000 compounds, 0.02% hits | Q8NER1; in the data active = potentiation above about 80%; inconclusive = between about 30% and that limit; also: 0% is about no effect
Target sequence (Q8NER1 whole entry, looked up): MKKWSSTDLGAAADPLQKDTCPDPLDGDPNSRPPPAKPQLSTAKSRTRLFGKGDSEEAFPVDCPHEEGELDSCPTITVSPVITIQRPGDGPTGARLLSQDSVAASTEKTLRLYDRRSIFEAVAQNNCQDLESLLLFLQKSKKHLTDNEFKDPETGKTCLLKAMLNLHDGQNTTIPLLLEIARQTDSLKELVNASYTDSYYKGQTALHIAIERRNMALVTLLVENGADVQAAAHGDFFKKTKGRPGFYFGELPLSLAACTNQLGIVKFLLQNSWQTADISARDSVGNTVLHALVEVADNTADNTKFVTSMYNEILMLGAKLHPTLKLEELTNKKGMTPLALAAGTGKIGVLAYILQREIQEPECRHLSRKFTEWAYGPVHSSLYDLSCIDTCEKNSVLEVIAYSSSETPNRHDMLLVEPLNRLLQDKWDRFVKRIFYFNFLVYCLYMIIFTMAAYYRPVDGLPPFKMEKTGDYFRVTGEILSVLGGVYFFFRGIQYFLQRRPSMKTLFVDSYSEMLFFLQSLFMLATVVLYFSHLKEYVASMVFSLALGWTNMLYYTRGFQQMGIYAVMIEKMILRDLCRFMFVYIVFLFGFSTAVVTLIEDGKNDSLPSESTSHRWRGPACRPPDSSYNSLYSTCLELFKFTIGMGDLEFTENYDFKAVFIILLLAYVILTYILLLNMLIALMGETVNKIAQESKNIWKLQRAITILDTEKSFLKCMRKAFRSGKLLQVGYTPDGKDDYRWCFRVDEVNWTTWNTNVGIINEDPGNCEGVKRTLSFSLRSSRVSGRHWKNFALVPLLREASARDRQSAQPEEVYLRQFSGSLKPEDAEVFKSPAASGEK
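Fluo-8 calcium influx in TRPV1-expressing cells, kinetic read (ex 480/em 520 nm). Compound added and read 3 min for agonist activity, followed by capsaicin at EC20 final and 2 min further read for enhancement.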
TRPV1 ag: activates the human vanilloid receptor TRPV1. TRPV1-expressing cells, Fluo-8 calcium influx, agonist mode. activation, % at 8.33 µM. 320,000 compounds, 0.19% hits. AID 540275; in the data active = activation above about 80%; inconclusive = between about 30% and that limit; also: 0% is about no effect
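Cells expressing TRPV1 were dye-loaded with Fluo-8 and read kinetically: 10 s baseline, 3 min after compound (agonist portion), then 2 min after EC20 capsaicin (allosteric enhancer portion). Calcium-bound dye fluorescence at 480/520 nm.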
* marks the source's active call; other numbers are inactive results. Unless noted, calls follow the shape of the dose curve; as a rule, active = well fitted curve in the direction sought with a large enough effect; inconclusive = small, poorly fitted or top-dose-only effect, or another doubt; inactive = no such curve, though single readings can be large; an effect the other way counts as inactive or inconclusive.

Results for CCOC(=O)c1[nH]c(C)c(C(=O)OCC(=O)NCc2ccc(OC)c(OC)c2)c1C ?
ELG1 repair inh: 11µM*; FUS yeast rescue: inactive; Giardia kill: -14; TRPV1 potentiator: -4; TRPV1 ag: 4

What do the screens show for `O=C(c1ccc(CSCc2ccccc2F)o1)N1CCN(c2ccc(N3CCOCC3)nn2)CC1`?
ELG1 repair inh: 18µM*; FUS yeast rescue: inactive; Giardia kill: -6; TRPV1 potentiator: -10; TRPV1 ag: 17

How did Cc1ccc(C)n1-c1sccc1C(=O)O do in these assays?
ELG1 repair inh: -5%; FUS yeast rescue: 13µM*; Giardia kill: 7; TRPV1 potentiator: 2; TRPV1 ag: 0

What do the screens show for `Cc1cccc(Nc2nc(Nc3cccc(C)c3)nc(N3CCOCC3)n2)c1`?
FUS yeast rescue: inactive

Results for Cc1cccc(N2CCN(C(=O)CCCn3c(=O)c4cccn4c4cccnc43)CC2)c1C ?
ELG1 repair inh: 16µM*; FUS yeast rescue: inactive; Giardia kill: -23; TRPV1 potentiator: inconclusive; TRPV1 ag: -1

How did O=C(COC(=O)C12CC3CC(CC(Cl)(C3)C1)C2)NCc1ccco1 do in these assays?
Giardia kill: 8; TRPV1 potentiator: -18; TRPV1 ag: 29

Results for COc1ccccc1N=c1oc2cc(O)ccc2cc1C(N)=O ?
ELG1 repair inh: inconclusive; FUS yeast rescue: inactive; Giardia kill: -4; TRPV1 potentiator: 15; TRPV1 ag: -2

Results for CCc1ccc(N(C)S(=O)(=O)c2ccc3[nH]cc(C(=O)NCC4CCCO4)c(=O)c3c2)cc1 (configuration not stated) ?
FUS yeast rescue: inactive

How did O=C(Cc1cccs1)Nc1cccc(-c2ccc3nncn3n2)c1 do in these assays?
ELG1 repair inh: -27%; FUS yeast rescue: inactive; Giardia kill: -18; TRPV1 potentiator: 85*; TRPV1 ag: 3

What do the screens show for `CCn1c(=O)c(C(=O)Nc2ccc(C(C)=O)cc2)nc2ccccc21`?
FUS yeast rescue: inactive

What do the screens show for `COc1ccc(C2=NCCn3nc4cc(OC)ccc4c32)cc1`?
ELG1 repair inh: inconclusive; FUS yeast rescue: inactive; Giardia kill: -6; TRPV1 potentiator: inconclusive; TRPV1 ag: 4

What do the screens show for `COc1ccc(Nc2c3c(nc4c(-c5ccccc5)c(C)nn24)CCC3)cc1`?
ELG1 repair inh: 15µM*; Giardia kill: -11; TRPV1 potentiator: inconclusive; TRPV1 ag: -2

Results for Cc1ccc(NC(=O)Cn2c(=O)n(-c3ccccc3)c(=O)c3ccc(C(=O)NCc4ccc5c(c4)OCO5)cc32)cc1 ?
FUS yeast rescue: inactive

What do the screens show for `CCS(=O)(=O)N1Cc2ccccc2CC1C(=O)Nc1ccc(OC)c(OC)c1` (configuration not stated)?
ELG1 repair inh: -2%; FUS yeast rescue: inactive; Giardia kill: -29; TRPV1 potentiator: -2; TRPV1 ag: 0

Results for N#C/C(=C\c1cccc(NC(=O)c2ccccc2Cl)c1)C(=O)NCCc1ccccc1 ?
ELG1 repair inh: 15µM*; FUS yeast rescue: inactive; Giardia kill: 13; TRPV1 potentiator: 4; TRPV1 ag: 4

How did COc1cc(S(=O)(=O)NCCOC23CC4CC(CC(C4)C2)C3)c(OC)cc1Cl do in these assays?
ELG1 repair inh: 16µM*; Giardia kill: -20; TRPV1 potentiator: 1; TRPV1 ag: -1

What do the screens show for `COc1ccc(-c2cn[nH]c2-c2ccc(OCc3ccccc3)cc2O)cc1OC`?
ELG1 repair inh: 13µM*; FUS yeast rescue: inconclusive; Giardia kill: 4; TRPV1 potentiator: 19; TRPV1 ag: -2

How did COc1cccc(C2CC(=O)Nc3c2c(=O)n(C)c2nc4ccccc4n32)c1 (configuration not stated) do in these assays?
FUS yeast rescue: inactive

Results for O=C(NC1CC1)C1=NOC(CNc2ncc(C(F)(F)F)cc2Cl)C1 (configuration not stated) ?
ELG1 repair inh: 0%; FUS yeast rescue: inactive; Giardia kill: -9; TRPV1 potentiator: -5; TRPV1 ag: 80*

How did COc1cc(Cl)c(C)cc1NC(=O)c1cnn(-c2ccc(F)cc2F)c1C1CCN(C(=O)OC(C)(C)C)CC1 do in these assays?
FUS yeast rescue: inactive
